Screening data: PubChem, National Center for Advancing Translational Sciences (NCATS)
An excerpt weighted towards active compounds, which were near 19% of everything screened.
TDP1 cell CPT: qHTS for Inhibitors of human tyrosyl-DNA phosphodiesterase 1 (TDP1): qHTS in cells in presence of CPT; chicken DT40 Tdp1-/-;hTDP1 cells + 20 nM CPT, ATP luminescence, 48 h; Potency, µM (titrated, usually from 46.2 µM), inactives show at the top dose activity change, negative = growth inhibition, hits mostly inhibitors; hit rate 12% among 420,000; AID 686979, 2013; note: potency is the fitted concentration of half-maximal effect; nearly all actives have a fitted effect of over 55% in size
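Cell growth measured by CellTiter-Glo luminescence after a minimum 48 h, 37 C compound exposure with 20 nM CPT in Tdp1-knockout DT40 cells stably expressing hTDP1, seeded 400/well; qHTS titration format.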
uPA surface inh: qHTS for Inhibitors of Cell Surface uPA Generation; hit rate 0.31% among 330,000; cell surface uPA generation assay, qHTS; Potency, µM (top dose mostly 38.3 µM), for inactives: at the highest dose activity change, negative = inhibition, most hits filed as inhibitors; active = well fitted inhibition curve with a large enough effect; inconclusive = small, poorly fitted or top-dose-only effect; inactive = no such curve, though single readings can be large or run the other way; tested in mouse RAW 264.7 cells; note: potency is the fitted concentration of half-maximal effect; nearly all actives have a fitted effect of over 55% in size
HT1080 IDH1KD tx: qHTS for induction of synthetic lethality in tumor cells producing 2HG: qHTS for the HT-1080-IDH1KD cell line | hit rate 2% among 360,000 | HT-1080 IDH1 knockdown viability, ATP luminescence, 48 h | Potency, µM (doses to about 46.1 µM), for inactives: top-dose activity, negative = toxicity, actives largely listed as cytotoxic;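 note: potency is the fitted concentration of half-maximal effect; 0% = DMSO wells and -100% = cell-free medium wells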
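Cytotoxicity counter-line: IDH1KD HT-1080, 48 h, CellTiter-Glo. Curves classed by r2, magnitude and activity.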
DT40 TDP1 no CPT: qHTS for Inhibitors of human tyrosyl-DNA phosphodiesterase 1 (TDP1): qHTS in cells in absence of CPT. DT40 Tdp1-/- hTDP1 cells, no CPT, ATP luminescence, 48 h. hit rate 15% among 420,000. Potency, µM (titrated, usually from 46.2 µM), without a hit: at the top dose activity change, negative = growth inhibition, most hits filed as inhibitors; note: potency is the fitted concentration of half-maximal effect; nearly all actives have a fitted effect of over 55% in size
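Compound effects on proliferation are scored in DT40 Tdp1-/-;hTDP1 cells in the absence of CPT. ATP levels (CellTiter-Glo luminescence) are recorded after a ≥48 hr, 37 °C incubation.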
IL1B secr inh: qHTS for Inhibitors of Inflammasome Signaling: IL-1-beta AlphaLISA Primary Screen; THP-1 LPS/ATP IL-1B secretion, AlphaLISA, 16 h; active compounds read low; activity change, % at 57.5 µM; hit rate 4.7% among 360,000; in the data active = activity change below about -50%; inconclusive = mostly about -30% to -49%
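THP-1 cells pretreated 1 hr with compounds (up to 57.5 uM final), then stimulated with LPS (250 ng/mL final) plus ATP (1.25 mM final); secreted IL-1B measured by AlphaLISA after 16 hr, decreased signal indicating inhibition.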
HT1080NT lethal: qHTS for induction of synthetic lethality in tumor cells producing 2HG: qHTS for the HT-1080-NT fibrosarcoma cell line | Potency, µM (series often up to 46.1 µM), for inactives: at the highest dose activity, negative = less viability, hits mostly cytotoxic | HT-1080-NT fibrosarcoma viability, CellTiter-Glo ATP luminescence, 48 h | AID 686970, 2013 | hit rate 1.6% among 360,000;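 note: NT is the 2HG producing partner of a matched IDH1 knockdown line; potency is the fitted concentration of half-maximal effect; 0% = DMSO-treated cells and -100% = media-only wells without cells; nearly all actives have a fitted effect of over 55% in size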
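Viability by CellTiter-Glo luminescence after 48 h compound exposure at 37C of HT-1080-NT cells (750/well, RPMI, 5% FBS). % activity scaled between DMSO wells and medium-only wells, then curve-fitted and categorized by curve class.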
The depositor's hits bear a star. Unless noted, calls come from the whole dose curve; as a rule, active = well fitted curve in the direction sought with a large enough effect; inconclusive = small, poorly fitted or top-dose-only effect, or another doubt; inactive = no such curve, though single readings can be large; an effect the other way counts as inactive or inconclusive. Unless noted, % is set by controls: 0 for no effect and ±100 for the full control effect.

What do the screens show for `CCc1nc2c(OCc3cccc(Cl)c3)cccn2c1N(C)C(C)=O`?
TDP1 cell CPT: inconclusive; HT1080 IDH1KD tx: 5%; DT40 TDP1 no CPT: inconclusive; IL1B secr inh: -19; HT1080NT lethal: 10%

How did CC(=O)C(Cc1ccccc1)NC(=O)COC(=O)CCN1C(=O)C2CC=CCC2C1=O (configuration not stated) do in these assays?
TDP1 cell CPT: -8%; uPA surface inh: -5%; HT1080 IDH1KD tx: -7%; DT40 TDP1 no CPT: -6%; IL1B secr inh: 12; HT1080NT lethal: -2%

How did COCCc1nn2c(=O)cc(COC(=O)c3ccc(Br)cc3)nc2s1 do in these assays?
TDP1 cell CPT: -6%; DT40 TDP1 no CPT: -8%

How did O=C(c1ccccc1)c1ccc(OCCCN2CCCCC2)cc1 do in these assays?
TDP1 cell CPT: -16%; uPA surface inh: 0%; HT1080 IDH1KD tx: 1%; DT40 TDP1 no CPT: -23%; IL1B secr inh: -59*; HT1080NT lethal: -4%

Results for CCOc1cc(/C=N/NC(=O)Cn2nc([N+](=O)[O-])cc2C)cc(Br)c1OCc1ccccc1F ?
TDP1 cell CPT: 21µM*; HT1080 IDH1KD tx: 10µM*; DT40 TDP1 no CPT: inconclusive; IL1B secr inh: 16; HT1080NT lethal: inconclusive

How did Cc1ccc(NS(=O)(=O)c2coc(C(N)=O)c2)cc1F do in these assays?
TDP1 cell CPT: -1%; uPA surface inh: -1%; HT1080 IDH1KD tx: -3%; DT40 TDP1 no CPT: -14%; IL1B secr inh: 39; HT1080NT lethal: 22%

What do the screens show for `CCCOc1ccc(CNC(=O)C(CC)n2nc(C)c3sc4ccccc4c3c2=O)cc1` (configuration not stated)?
TDP1 cell CPT: 21µM*; DT40 TDP1 no CPT: 23µM*

Results for Cc1ccc(S(=O)(=O)Nc2ccccc2OC(C(=O)OC(C)(C)C)C(=O)OC(C)(C)C)cc1 ?
TDP1 cell CPT: 15µM*; HT1080 IDH1KD tx: inconclusive; DT40 TDP1 no CPT: 16µM*; IL1B secr inh: 39; HT1080NT lethal: inconclusive

What do the screens show for `O=C(NC(c1ccc(-c2ccccc2)cc1)c1cnccn1)C1CCN(Cc2ccc3c(c2)OCO3)CC1` (configuration not stated)?
TDP1 cell CPT: 5.8µM*; HT1080 IDH1KD tx: 10µM*; DT40 TDP1 no CPT: 5.2µM*; IL1B secr inh: -26; HT1080NT lethal: 13µM*

What do the screens show for `CCN1CCN(c2ccc(S(=O)(=O)N3CCCCC3)cc2NC(=O)/C=C/c2ccc(OC(F)F)cc2)CC1`?
TDP1 cell CPT: inconclusive; uPA surface inh: -9%; HT1080 IDH1KD tx: -21%; DT40 TDP1 no CPT: inconclusive; IL1B secr inh: -84*; HT1080NT lethal: -11%

Results for CN[C@H]1C[C@@H](c2ccccc2)N(C(C)=O)C[C@H]1CO ?
TDP1 cell CPT: inconclusive; HT1080 IDH1KD tx: 8%; DT40 TDP1 no CPT: 3%; IL1B secr inh: 4; HT1080NT lethal: -4%

Results for COc1ccc(/C=C/C(=O)NC(=S)NNC(=O)c2ccco2)cc1 ?
TDP1 cell CPT: 15µM*; uPA surface inh: -15%; HT1080 IDH1KD tx: -26%; DT40 TDP1 no CPT: 21µM*; IL1B secr inh: 96; HT1080NT lethal: -26%

Results for Cc1onc(-c2ccccc2Cl)c1C(=O)NCc1nnnn1-c1ccc(F)c(F)c1 ?
TDP1 cell CPT: -17%; HT1080 IDH1KD tx: -8%; DT40 TDP1 no CPT: -11%; IL1B secr inh: -19; HT1080NT lethal: -1%

Results for CCN(CC)C(=O)C1=C(C)N(Cc2ccc(OC)cc2)C(=O)C(CC(=O)NC2CCCC2)C1 (configuration not stated) ?
TDP1 cell CPT: 1%; HT1080 IDH1KD tx: -3%; DT40 TDP1 no CPT: -7%; IL1B secr inh: -7; HT1080NT lethal: -1%

What do the screens show for `COc1ccc(OCC(O)CN2C(=O)c3ccccc3C2=O)cc1` (configuration not stated)?
TDP1 cell CPT: 0%; uPA surface inh: -1%; HT1080 IDH1KD tx: 25%; DT40 TDP1 no CPT: -7%; IL1B secr inh: -6; HT1080NT lethal: inconclusive

How did CCN(CC)S(=O)(=O)c1cccc(NC(=O)c2ccc(-n3nc(C)cc3C)cc2)c1 do in these assays?
TDP1 cell CPT: inconclusive; uPA surface inh: -14%; HT1080 IDH1KD tx: 0%; DT40 TDP1 no CPT: 23µM*; IL1B secr inh: inconclusive; HT1080NT lethal: -6%

Results for COc1ccc(C2=C(N3CCN(c4cc(Cl)ccc4C)CC3)c3ccccc3C2=O)cc1 ?
TDP1 cell CPT: 21µM*; DT40 TDP1 no CPT: inconclusive
